Targets with a hit are over-represented here; the source holds about 7,900 in all. About 0.6% of all pairs of compound and target were hits. Unmarked numbers belong to inactive results.
Experiments:
Assay in all cases: log2 fold change, soluble protein after heating vs DMSO (PISA); higher = thermal stabilisation; K562 cells, 10 uM, 30 min; active = over 0.2 and 3.5 SD of the protein, either way, in both replicates (recomputed)
IRAK-1-4 Inhibitor I = compound: C1COCCN1CCN2C3=CC=CC=C3N=C2NC(=O)C4=CC(=CC=C4)[N+](=O)[O-] [IRAK-1-4 Inhibitor I]
Procedure, shortened: (§1)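 Quantification of soluble protein used TMTpro 16plex LC-MS/MS, with channel sums equalised. Samples were the supernatant after 21,000xg for 90 min of pooled aliquots from K562 cells (2×10^6 cells/mL) treated with 10 μM compound for 30 min, heated for 3 min over 48°C-58°C, and extracted in PBS with 0.5% NP-40 at 4°C. Values, from duplicates, describe thermal stability against control samples on a log2 fold-change scale.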

ibrutinib = compound: C=CC(=O)N1CCC[C@@H](n2nc(-c3ccc(Oc4ccccc4)cc3)c3c(N)ncnc32)C1 [ibrutinib]
Procedure, shortened: as §1

[1] = compound: CC(=O)c1cnc2ccc(-c3cc(Cl)c(O)c(Cl)c3)nc2c1N[C@H]1CC[C@H](CN(C)C)CC1
Procedure, shortened: as §1

ralimetinib = compound: CC(C)(C)Cn1c(N)nc2ccc(-c3[nH]c(C(C)(C)C)nc3-c3ccc(F)cc3)nc21 [ralimetinib]
Procedure, shortened: as §1

[2] = compound: CC(C)(O)CC(=O)NCCn1ccc2ncnc(Nc3ccc(Oc4cccc(C(F)(F)F)c4)c(Cl)c3)c21
Procedure, shortened: as §1

[3] = compound: CC(C)C1=C2N=C(C=C(N2N=C1)NCC3=CC=CC=C3)NCCCCCCN
Procedure, shortened: as §1

[4] = compound: CC(C)C[C@@H](C=O)NC(=O)[C@H](CC(C)C)NC(=O)[C@H](CC(C)C)NC(=O)OCc1ccccc1
Procedure, shortened: as §1

pinometostat = compound: CC(C)N(C[C@H]1O[C@@H](n2cnc3c(N)ncnc32)[C@H](O)[C@@H]1O)[C@H]1C[C@@H](CCc2nc3cc(C(C)(C)C)ccc3[nH]2)C1 [pinometostat]
Procedure, shortened: as §1

[5] = compound: CC1=C(C(CC(=O)N1)C2=CC=C(C=C2)C(F)(F)F)C(=O)NC3=C(C=C4C(=C3)C=NN4)F
Procedure, shortened: as §1

[6] = compound: CC1=C(C2=C(C=C1)C(=O)C3=CC=CC=C3N2CCCN)C
Procedure, shortened: as §1

[7] = compound: CC1=C(C=C(C=C1)NC(=O)C2=CC(=CC=C2)C(C)(C)C#N)NC3=CC4=C(C=C3)N=CN(C4=O)C
Procedure, shortened: as §1

[8] = compound: CC1=C(C=C(C=C1)NC(=O)C2=CC(=CC=C2)N(C)C)NC(=O)C3=CC=C(C=C3)O
Procedure, shortened: as §1

[9] = compound: CC1=CC=C(C=C1)SC2=C3C=C(SC3=CN=C2)C(=O)N
Procedure, shortened: as §1

[10] = compound: CC1=NC(=CC=C1)C2=C(N=C(N2)C(C)(C)C)C3=CC4=NC=CN=C4C=C3
Procedure, shortened: as §1

Nexturastat A = compound: CCCCN(Cc1ccc(C(=O)NO)cc1)C(=O)Nc1ccccc1 [Nexturastat A]
Procedure, shortened: as §1

vemurafenib = compound: CCCS(=O)(=O)Nc1ccc(F)c(C(=O)c2c[nH]c3ncc(-c4ccc(Cl)cc4)cc23)c1F [vemurafenib]
Procedure, shortened: as §1

[11] = compound: CCCS(=O)(=O)Nc1ccc(F)c(C(=O)c2c[nH]c3ncc(Cl)cc23)c1F
Procedure, shortened: as §1

[12] = compound: CCCc1cc(C)[nH]c(=O)c1CNC(=O)c1cc(-c2ccnc(N3CCN(C)CC3)c2)cc2c1cnn2C(C)C
Procedure, shortened: as §1

givinostat = compound: CCN(CC)Cc1ccc2cc(COC(=O)Nc3ccc(C(=O)NO)cc3)ccc2c1 [givinostat]
Procedure, shortened: as §1

barasertib = compound: CCN(CCCOc1ccc2c(Nc3cc(CC(=O)Nc4cccc(F)c4)[nH]n3)ncnc2c1)CCOP(=O)(O)O [barasertib]
Procedure, shortened: as §1

UniProt Q96HJ9, sequence (Q96HJ9 whole entry, looked up): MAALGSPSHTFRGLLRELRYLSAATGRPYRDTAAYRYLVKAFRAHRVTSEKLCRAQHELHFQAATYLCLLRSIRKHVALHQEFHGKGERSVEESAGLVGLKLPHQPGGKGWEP
UniProt Q03013, sequence (Q03013 whole entry, looked up): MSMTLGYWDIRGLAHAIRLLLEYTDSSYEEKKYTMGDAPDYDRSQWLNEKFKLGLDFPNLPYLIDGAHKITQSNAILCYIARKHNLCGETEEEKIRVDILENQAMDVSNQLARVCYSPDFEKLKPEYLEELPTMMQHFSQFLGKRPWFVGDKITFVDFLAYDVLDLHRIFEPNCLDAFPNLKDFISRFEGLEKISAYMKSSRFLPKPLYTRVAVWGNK
UniProt Q8NB37, sequence (Q8NB37 whole entry, looked up): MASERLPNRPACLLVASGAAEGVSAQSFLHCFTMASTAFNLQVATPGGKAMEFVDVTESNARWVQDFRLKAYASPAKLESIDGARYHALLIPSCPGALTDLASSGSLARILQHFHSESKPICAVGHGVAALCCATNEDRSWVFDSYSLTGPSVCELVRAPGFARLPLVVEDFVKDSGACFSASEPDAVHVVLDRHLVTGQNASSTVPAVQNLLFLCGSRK
UniProt P37268, sequence (P37268 whole entry, looked up): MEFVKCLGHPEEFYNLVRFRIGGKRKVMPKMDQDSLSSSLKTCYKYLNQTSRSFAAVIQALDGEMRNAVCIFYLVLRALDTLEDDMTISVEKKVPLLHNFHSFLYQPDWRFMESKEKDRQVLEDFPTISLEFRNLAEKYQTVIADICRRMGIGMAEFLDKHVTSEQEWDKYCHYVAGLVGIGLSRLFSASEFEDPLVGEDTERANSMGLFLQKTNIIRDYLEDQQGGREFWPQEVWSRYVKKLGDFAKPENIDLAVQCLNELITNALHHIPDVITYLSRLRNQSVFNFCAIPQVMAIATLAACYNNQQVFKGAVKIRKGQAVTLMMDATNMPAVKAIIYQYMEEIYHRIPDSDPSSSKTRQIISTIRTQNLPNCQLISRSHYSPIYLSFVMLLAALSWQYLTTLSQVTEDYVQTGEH
UniProt Q13907, sequence (Q13907 whole entry, looked up): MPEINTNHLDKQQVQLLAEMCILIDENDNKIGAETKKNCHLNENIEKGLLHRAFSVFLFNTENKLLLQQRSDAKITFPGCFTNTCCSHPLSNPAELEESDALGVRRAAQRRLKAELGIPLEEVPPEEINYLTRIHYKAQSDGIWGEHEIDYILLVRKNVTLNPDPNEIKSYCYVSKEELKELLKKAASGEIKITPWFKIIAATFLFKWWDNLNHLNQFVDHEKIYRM
UniProt P04066, sequence (P04066 whole entry, looked up): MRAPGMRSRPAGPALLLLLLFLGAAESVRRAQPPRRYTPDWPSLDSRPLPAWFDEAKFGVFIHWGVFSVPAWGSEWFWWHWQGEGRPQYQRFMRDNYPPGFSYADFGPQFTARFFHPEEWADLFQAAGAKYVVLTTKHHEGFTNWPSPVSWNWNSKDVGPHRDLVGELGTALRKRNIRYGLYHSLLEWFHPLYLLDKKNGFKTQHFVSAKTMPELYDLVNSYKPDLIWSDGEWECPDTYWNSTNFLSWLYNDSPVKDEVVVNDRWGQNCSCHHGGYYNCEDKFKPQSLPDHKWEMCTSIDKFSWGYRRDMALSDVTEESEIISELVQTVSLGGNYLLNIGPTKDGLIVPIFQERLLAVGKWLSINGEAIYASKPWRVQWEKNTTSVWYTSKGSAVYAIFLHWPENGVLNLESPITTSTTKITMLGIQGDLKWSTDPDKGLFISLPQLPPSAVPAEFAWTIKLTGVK
UniProt P60520, sequence (P60520 whole entry, looked up): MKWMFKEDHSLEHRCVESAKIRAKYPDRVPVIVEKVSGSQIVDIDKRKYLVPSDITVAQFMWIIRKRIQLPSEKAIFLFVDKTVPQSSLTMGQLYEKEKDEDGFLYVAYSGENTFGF
UniProt Q86VQ1, sequence (Q86VQ1 whole entry, looked up): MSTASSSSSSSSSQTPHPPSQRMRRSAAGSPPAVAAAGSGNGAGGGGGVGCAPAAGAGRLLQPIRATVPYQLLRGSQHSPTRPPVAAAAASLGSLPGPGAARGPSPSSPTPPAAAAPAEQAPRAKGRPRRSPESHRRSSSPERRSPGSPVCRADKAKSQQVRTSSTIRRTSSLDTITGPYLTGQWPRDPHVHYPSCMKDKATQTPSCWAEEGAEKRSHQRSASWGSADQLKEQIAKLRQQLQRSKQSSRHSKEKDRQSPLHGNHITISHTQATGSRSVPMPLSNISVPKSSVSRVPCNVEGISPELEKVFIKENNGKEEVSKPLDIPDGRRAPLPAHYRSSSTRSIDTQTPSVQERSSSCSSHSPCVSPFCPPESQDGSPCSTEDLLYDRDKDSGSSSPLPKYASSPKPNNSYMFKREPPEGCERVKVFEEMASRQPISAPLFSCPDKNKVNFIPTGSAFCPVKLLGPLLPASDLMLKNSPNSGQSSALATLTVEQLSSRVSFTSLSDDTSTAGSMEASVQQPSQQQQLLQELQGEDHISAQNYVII
UniProt Q9BXW9, sequence (Q9BXW9 whole entry, looked up): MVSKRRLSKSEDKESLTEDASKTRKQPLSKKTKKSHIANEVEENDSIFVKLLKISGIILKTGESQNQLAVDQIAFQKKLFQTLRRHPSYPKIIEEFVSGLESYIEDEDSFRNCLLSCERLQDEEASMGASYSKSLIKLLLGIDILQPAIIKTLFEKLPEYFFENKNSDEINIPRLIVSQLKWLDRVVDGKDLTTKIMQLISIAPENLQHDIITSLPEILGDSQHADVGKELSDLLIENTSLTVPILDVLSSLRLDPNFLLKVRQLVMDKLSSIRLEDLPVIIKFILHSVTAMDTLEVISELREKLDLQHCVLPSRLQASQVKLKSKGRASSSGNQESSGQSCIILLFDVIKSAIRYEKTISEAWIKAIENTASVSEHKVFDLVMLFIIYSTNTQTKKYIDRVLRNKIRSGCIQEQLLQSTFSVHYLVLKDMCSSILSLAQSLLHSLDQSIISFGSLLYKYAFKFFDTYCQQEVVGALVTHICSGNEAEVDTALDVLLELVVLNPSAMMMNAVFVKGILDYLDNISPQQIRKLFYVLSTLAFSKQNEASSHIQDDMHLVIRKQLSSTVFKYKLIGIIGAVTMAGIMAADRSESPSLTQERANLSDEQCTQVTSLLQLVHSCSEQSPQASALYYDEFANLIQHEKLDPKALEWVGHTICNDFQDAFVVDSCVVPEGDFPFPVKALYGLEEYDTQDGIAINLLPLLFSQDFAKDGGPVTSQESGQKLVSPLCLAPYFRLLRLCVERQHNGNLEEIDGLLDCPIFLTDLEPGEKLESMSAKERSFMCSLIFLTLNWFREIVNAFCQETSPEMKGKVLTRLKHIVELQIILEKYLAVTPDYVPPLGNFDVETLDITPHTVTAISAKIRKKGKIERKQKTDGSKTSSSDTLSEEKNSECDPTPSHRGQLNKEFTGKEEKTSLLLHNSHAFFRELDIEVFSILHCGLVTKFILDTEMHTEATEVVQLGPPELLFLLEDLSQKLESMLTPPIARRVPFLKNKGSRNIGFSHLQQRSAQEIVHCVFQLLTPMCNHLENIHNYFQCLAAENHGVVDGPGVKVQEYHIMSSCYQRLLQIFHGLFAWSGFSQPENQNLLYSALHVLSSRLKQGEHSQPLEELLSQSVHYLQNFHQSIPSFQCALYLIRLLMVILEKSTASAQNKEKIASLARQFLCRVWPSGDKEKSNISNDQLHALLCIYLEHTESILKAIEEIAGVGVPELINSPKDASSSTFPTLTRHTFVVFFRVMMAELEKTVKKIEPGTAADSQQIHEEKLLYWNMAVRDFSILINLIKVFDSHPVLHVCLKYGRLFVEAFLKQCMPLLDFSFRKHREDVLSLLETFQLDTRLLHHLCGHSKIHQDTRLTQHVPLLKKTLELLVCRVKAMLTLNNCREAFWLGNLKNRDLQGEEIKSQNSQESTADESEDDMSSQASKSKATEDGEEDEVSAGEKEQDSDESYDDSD
UniProt Q86UL3, sequence (Q86UL3 whole entry, looked up): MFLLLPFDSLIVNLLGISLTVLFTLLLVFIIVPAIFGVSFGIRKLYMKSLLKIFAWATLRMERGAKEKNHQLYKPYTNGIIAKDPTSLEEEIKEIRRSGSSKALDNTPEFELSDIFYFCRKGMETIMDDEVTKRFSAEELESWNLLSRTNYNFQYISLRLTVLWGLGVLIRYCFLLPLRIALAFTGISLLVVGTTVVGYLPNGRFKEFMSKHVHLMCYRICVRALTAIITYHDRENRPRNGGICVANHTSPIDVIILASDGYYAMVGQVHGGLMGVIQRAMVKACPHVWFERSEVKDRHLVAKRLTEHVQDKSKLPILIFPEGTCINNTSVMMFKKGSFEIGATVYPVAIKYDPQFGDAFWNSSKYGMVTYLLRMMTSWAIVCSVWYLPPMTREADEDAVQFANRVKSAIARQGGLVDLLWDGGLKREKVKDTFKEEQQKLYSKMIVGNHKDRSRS
UniProt Q10471, sequence (Q10471 whole entry, looked up): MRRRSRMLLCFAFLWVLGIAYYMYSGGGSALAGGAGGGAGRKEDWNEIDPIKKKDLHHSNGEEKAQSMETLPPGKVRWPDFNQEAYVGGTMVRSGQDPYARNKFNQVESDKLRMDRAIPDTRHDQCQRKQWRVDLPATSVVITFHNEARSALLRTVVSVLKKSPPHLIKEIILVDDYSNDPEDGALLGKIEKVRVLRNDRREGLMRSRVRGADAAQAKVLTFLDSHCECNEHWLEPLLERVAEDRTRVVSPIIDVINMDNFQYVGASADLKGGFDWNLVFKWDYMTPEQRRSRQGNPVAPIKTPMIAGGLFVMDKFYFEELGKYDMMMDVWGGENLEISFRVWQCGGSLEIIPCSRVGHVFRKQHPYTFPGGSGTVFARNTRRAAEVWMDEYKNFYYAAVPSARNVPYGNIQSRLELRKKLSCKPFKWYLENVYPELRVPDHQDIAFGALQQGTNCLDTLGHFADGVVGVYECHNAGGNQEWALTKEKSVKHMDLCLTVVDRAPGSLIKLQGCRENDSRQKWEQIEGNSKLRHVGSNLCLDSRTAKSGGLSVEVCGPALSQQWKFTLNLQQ

Target | log2 fold change (IRAK-1-4 Inhibitor I) | log2 fold change (ibrutinib) | log2 fold change [1] | log2 fold change (ralimetinib) | log2 fold change [2] | log2 fold change [3] | log2 fold change [4] | log2 fold change (pinometostat) | log2 fold change [5] | log2 fold change [6] | log2 fold change [7] | log2 fold change [8] | log2 fold change [9] | log2 fold change [10] | log2 fold change (Nexturastat A) | log2 fold change (vemurafenib) | log2 fold change [11] | log2 fold change [12] | log2 fold change (givinostat) | log2 fold change (barasertib)
GATD1 (UniProt Q8NB37) | -0.069 | 0.106 | -0.099 | -0.026 | 0.01 | 0.026 | 0.104 | 0.141 | 0.032 | 0 | 0.054 | -0.041 | -0.023 | -0.108 | 0.067 | -0.047 | -0.06 | 0.021 | 0.013 | 0.024
GLS (UniProt O94925) | 0.051 | -0.096 | 0.002 | -0.071 | -0.14 | 0.004 | 0.032 | -0.037 | 0.008 | 0.002 | -0.013 | -0.072 | -0.024 | 0.034 | -0.065 | 0.096 | 0.132 | 0.062 | 0.041 | 0.054
GLCCI1 (UniProt Q86VQ1) | 0.062 | 0.013 | -0.131 | 0.001 | -0.012 | 0.075 | 0.017 | -0.03 | 0.098 | -0.013 | 0.037 | 0.104 | -0.029 | 0.028 | 0 | -0.007 | -0.035 | 0.033 | 0.045 | -0.075
GABARAPL2 (UniProt P60520) | 0.107 | -0.018 | -0.076 | 0.008 | -0.028 | -0.269 (active) | -0.007 | -0.103 | 0.016 | -0.015 | -0.01 | 0.023 | 0.067 | 0.188 | -0.122 | 0.026 | 0.051 | -0.03 | 0.03 | 0.007
GPAT4 (UniProt Q86UL3) | -0.144 | -0.081 | 0.044 | -0.058 | -0.09 | 0.145 | 0.007 | -0.029 | -0.015 | 0.047 | 0.05 | -0.004 | 0.014 | -0.004 | -0.004 | 0.036 | 0.027 | 0.019 | -0.024 | 0.027
FNTA (UniProt P49354) | 0.052 | 0.107 | 0.081 | -0.05 | -0.023 | 0.016 | -0.031 | -0.018 | -0.023 | -0.074 | -0.035 | -0.009 | 0.048 | -0.011 | -0.063 | -0.045 | -0.047 | 0.007 | -0.052 | 0.007
FDFT1 (UniProt P37268) | 0.001 | 0.007 | -0.025 | -0.028 | -0.015 | -0.083 | 0.077 | -0.042 | 0.012 | -0.06 | -0.008 | 0.01 | 0.063 | -0.034 | 0.01 | 0 | 0.092 | 0.1 | -0.018 | 0.009
IDI1 isoform 2 (UniProt Q13907) | 0.052 | 0.034 | -0.01 | -0.04 | 0.1 | 0.077 | -0.002 | -0.012 | 0.04 | -0.099 | -0.017 | -0.007 | -0.015 | 0.003 | -0.082 | 0.005 | -0.029 | -0.185 | -0.219 | 0.024
GALNT2 (UniProt Q10471) | 0.009 | -0.019 | -0.006 | 0.014 | 0.027 | -0.021 | -0.02 | -0.02 | -0.028 | 0.007 | -0.003 | -0.035 | 0.016 | 0.038 | -0.032 | 0 | 0.04 | 0.03 | -0.005 | 0.011
GSTM4 (UniProt Q03013) | 0.091 | -0.028 | -0.083 | -0.035 | -0.103 | 0.029 | -0.008 | -0.05 | -0.036 | 0.115 | 0.106 | 0.128 | -0.041 | 0.015 | -0.117 | 0.126 | -0.058 | -0.105 | 0.001 | -0.164
FANCD2 isoform 1 (UniProt Q9BXW9) | -0.002 | 0.025 | -0.155 | -0.082 | -0.029 | -0.354 (active) | -0.266 | 0.062 | 0.002 | -0.369 (active) | 0.003 | -0.007 | 0.027 | -0.035 | -0.09 | 0.033 | 0.099 | -0.031 | 0.017 | 0.043
IDH3A (UniProt P50213) | 0.033 | 0.021 | -0.008 | -0.085 | -0.044 | 0.034 | 0 | -0.029 | 0.008 | 0.015 | -0.029 | -0.003 | 0.031 | 0.015 | -0.084 | 0.009 | -0.009 | -0.014 | -0.06 | -0.006
IFT74 (UniProt Q96LB3) | 0.067 | 0.146 | 0.02 | 0.27 | -0.095 | 0.191 | 0.076 | -0.024 | -0.085 | 0.071 | -0.086 | -0.044 | -0.01 | -0.084 | 0.746 (active) | -0.059 | 0.005 | -0.007 | 0.26 | -0.037
FUCA1 (UniProt P04066) | -0.003 | 0.018 | -0.049 | -0.067 | 0.056 | -0.054 | 0.003 | -0.03 | -0.008 | -0.199 | 0.03 | 0.009 | 0.021 | 0.092 | -0.054 | -0.007 | 0.066 | -0.016 | 0 | 0.012
GALK1 isoform 2 (UniProt P51570) | 0.046 | 0.024 | 0.018 | 0.081 | -0.081 | -0.004 | -0.121 | 0.041 | 0.023 | -0.018 | 0.244 | 0.004 | 0.144 | 0.02 | -0.082 | 0.144 | 0.183 | 0.033 | 0.018 | -0.007
FMC1 (UniProt Q96HJ9) | -0.06 | 0.008 | 0.066 | -0.098 | -0.006 | 0.01 | 0.125 | 0.047 | -0.041 | 0.02 | -0.036 | -0.029 | 0.027 | 0.004 | -0.038 | -0.065 | 0.014 | -0.074 | -0.051 | 0.022

Source: the supplement of paper PMC10849652
